Our source for the inhibition values is ChEMBL document CHEMBL1961873, “Compounds: GSK PKIS; Assays: Nanosyn kinase panel” (2012).

Assay [1] addresses Serine/threonine-protein kinase MARK2 (Homo sapiens) (UniProt Q7KZI7). The note with it: at 1 µM.
Assay [2] addresses PAS domain-containing serine/threonine-protein kinase (Homo sapiens) (UniProt Q96RG2). The settings on record: at 0.1 µM.
For assay [3] the target is unchanged. The settings on record: at 1 µM.
Assay [4] has as its target Phosphorylase b kinase gamma catalytic chain, skeletal muscle/heart isoform (Homo sapiens) (UniProt Q16816). The note with it: at 0.1 µM.
For assay [5] the target is unchanged. The note with it: at 1 µM.
Assay [6] has as its target T1, Phosphorylase b kinase gamma catalytic chain, liver/testis isoform (Homo sapiens) (UniProt P15735).
T1 sequence (whole entry): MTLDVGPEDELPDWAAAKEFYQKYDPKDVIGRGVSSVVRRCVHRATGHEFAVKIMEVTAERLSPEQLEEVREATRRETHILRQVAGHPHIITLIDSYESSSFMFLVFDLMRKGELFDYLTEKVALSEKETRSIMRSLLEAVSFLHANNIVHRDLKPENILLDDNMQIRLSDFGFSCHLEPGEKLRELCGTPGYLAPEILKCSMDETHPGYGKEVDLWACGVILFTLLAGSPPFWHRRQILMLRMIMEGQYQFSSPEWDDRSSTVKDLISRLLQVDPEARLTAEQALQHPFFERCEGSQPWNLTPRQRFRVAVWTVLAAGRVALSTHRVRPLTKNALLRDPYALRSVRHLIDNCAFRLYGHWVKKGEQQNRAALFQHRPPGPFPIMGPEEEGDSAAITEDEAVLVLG
The settings on record: at 0.1 µM.

In assay [7] the target is T1, Phosphorylase b kinase gamma catalytic chain, liver/testis isoform (Homo sapiens). The note with it: at 1 µM.
The target of assay [8] is Serine/threonine-protein kinase pim-1 (Homo sapiens) (UniProt P11309). The note with it: at 0.1 µM.
For assay [9] the target is unchanged. The settings on record: at 1 µM.
Assay [10] has as its target Serine/threonine-protein kinase pim-2 (Homo sapiens) (UniProt Q9P1W9). The settings on record: at 0.1 µM.
The target is the same in assay [11]. The note with it: at 1 µM.
Assay [12] has as its target Serine/threonine-protein kinase pim-3 (Homo sapiens) (UniProt Q86V86). The settings on record: at 0.1 µM.
The target is the same in assay [13]. The settings on record: at 1 µM.
Assay [14] addresses T2, MAP kinase-activated protein kinase 5 (Homo sapiens) (UniProt Q8IW41).
T2 sequence (whole entry): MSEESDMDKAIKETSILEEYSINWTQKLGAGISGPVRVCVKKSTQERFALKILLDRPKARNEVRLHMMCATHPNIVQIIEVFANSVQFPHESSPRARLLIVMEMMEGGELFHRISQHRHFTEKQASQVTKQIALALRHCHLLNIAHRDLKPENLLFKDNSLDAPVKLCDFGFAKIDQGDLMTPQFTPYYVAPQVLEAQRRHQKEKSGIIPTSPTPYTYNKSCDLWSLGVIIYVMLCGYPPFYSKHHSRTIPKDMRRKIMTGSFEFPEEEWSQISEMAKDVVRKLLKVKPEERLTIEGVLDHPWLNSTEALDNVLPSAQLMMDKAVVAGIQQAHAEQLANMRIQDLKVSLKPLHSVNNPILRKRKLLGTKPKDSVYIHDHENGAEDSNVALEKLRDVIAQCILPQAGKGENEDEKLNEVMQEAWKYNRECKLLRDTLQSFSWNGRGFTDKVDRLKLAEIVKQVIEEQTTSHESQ
The note with it: at 0.1 µM.

Assay [15] concerns the target T2, MAP kinase-activated protein kinase 5 (Homo sapiens). The note with it: at 1 µM.
For assay [16], the target named is Serine/threonine-protein kinase SIK1 (Homo sapiens) (UniProt P57059). The settings on record: at 0.1 µM.
For assay [17] the target is unchanged. The note with it: at 1 µM.
In assay [18] the target is Serine/threonine-protein kinase SIK2 (Homo sapiens) (UniProt Q9H0K1). The settings on record: at 0.1 µM.
Assay [19] has the same target. The note with it: at 1 µM.
Assay [20] addresses T3, Serine/threonine-protein kinase TBK1 (Homo sapiens) (UniProt Q9UHD2).
T3 sequence (whole entry): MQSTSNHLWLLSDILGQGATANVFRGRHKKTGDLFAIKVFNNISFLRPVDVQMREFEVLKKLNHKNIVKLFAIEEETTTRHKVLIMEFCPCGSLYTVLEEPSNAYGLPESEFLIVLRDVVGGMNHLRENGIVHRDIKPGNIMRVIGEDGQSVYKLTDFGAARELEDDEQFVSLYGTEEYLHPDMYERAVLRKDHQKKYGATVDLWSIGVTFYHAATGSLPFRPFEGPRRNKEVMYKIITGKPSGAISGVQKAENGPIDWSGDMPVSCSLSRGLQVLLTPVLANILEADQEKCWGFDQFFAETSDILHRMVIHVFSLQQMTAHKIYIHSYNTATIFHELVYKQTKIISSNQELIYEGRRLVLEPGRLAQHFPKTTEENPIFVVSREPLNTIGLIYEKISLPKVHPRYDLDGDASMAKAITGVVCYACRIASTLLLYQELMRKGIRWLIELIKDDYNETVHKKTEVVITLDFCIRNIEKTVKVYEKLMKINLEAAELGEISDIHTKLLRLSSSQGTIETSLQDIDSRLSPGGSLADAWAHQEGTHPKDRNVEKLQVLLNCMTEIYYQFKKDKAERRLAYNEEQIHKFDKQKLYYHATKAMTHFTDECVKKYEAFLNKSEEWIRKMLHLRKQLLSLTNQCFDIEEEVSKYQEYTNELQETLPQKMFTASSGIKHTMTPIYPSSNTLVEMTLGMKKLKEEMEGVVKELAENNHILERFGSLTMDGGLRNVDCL
The note with it: at 0.1 µM.

Chain of Serine/threonine-protein kinase pim-2 (Homo sapiens) (Q9P1W9 whole entry, looked up): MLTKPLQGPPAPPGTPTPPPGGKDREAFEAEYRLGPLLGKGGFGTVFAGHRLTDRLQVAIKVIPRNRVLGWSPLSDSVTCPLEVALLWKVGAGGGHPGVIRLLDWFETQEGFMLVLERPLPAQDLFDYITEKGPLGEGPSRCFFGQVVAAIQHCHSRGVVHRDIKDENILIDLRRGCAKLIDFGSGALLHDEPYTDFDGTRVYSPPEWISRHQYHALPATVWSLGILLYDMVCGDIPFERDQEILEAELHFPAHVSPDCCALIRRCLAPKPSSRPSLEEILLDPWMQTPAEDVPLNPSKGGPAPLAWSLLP
Chain of Serine/threonine-protein kinase SIK1 (Homo sapiens) (P57059 whole entry): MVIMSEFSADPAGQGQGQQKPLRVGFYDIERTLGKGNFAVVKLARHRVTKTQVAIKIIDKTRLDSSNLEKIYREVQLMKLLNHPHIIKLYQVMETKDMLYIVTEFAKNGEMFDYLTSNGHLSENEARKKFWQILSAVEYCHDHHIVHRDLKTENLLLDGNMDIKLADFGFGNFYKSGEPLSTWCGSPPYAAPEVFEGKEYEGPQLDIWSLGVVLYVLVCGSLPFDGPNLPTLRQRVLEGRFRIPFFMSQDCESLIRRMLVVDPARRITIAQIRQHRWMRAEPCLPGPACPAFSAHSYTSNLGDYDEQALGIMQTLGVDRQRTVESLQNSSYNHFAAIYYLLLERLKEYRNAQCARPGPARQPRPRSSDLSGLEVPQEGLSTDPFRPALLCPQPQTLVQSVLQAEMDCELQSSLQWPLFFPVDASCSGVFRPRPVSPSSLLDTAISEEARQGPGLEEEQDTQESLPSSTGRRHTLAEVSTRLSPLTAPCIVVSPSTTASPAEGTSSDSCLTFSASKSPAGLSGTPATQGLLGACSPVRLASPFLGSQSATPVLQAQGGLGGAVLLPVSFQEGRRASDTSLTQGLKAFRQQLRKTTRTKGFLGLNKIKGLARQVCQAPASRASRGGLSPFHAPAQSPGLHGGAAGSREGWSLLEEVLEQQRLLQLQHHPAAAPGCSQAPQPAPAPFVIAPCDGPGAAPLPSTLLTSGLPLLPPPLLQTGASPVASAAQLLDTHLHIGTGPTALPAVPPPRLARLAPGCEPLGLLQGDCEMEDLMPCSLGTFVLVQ
Chain of Serine/threonine-protein kinase MARK2 (Homo sapiens) (Q7KZI7 whole entry, the tested form may be a part): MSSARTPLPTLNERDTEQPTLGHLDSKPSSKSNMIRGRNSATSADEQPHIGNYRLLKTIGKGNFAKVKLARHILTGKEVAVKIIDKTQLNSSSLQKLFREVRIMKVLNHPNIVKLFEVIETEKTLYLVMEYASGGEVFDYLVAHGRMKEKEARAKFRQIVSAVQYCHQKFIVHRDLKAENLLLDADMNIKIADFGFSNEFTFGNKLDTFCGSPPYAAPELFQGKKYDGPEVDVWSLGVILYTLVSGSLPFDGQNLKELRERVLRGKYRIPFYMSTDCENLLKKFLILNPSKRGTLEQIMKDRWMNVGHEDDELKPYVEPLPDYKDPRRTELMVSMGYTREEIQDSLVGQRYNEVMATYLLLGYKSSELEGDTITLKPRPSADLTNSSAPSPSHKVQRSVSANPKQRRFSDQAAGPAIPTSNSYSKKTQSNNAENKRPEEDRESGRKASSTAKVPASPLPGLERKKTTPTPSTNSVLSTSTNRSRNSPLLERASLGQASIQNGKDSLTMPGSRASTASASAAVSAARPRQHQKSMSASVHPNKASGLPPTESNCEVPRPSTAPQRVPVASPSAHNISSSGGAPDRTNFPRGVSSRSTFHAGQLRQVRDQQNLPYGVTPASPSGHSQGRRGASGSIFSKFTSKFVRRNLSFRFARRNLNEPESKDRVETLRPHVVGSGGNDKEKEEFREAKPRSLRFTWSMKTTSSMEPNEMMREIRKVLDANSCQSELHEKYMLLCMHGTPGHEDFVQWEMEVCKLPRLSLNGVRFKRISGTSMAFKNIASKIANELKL
Chain of PAS domain-containing serine/threonine-protein kinase (Homo sapiens) (Q96RG2 whole entry, the tested form may be a part): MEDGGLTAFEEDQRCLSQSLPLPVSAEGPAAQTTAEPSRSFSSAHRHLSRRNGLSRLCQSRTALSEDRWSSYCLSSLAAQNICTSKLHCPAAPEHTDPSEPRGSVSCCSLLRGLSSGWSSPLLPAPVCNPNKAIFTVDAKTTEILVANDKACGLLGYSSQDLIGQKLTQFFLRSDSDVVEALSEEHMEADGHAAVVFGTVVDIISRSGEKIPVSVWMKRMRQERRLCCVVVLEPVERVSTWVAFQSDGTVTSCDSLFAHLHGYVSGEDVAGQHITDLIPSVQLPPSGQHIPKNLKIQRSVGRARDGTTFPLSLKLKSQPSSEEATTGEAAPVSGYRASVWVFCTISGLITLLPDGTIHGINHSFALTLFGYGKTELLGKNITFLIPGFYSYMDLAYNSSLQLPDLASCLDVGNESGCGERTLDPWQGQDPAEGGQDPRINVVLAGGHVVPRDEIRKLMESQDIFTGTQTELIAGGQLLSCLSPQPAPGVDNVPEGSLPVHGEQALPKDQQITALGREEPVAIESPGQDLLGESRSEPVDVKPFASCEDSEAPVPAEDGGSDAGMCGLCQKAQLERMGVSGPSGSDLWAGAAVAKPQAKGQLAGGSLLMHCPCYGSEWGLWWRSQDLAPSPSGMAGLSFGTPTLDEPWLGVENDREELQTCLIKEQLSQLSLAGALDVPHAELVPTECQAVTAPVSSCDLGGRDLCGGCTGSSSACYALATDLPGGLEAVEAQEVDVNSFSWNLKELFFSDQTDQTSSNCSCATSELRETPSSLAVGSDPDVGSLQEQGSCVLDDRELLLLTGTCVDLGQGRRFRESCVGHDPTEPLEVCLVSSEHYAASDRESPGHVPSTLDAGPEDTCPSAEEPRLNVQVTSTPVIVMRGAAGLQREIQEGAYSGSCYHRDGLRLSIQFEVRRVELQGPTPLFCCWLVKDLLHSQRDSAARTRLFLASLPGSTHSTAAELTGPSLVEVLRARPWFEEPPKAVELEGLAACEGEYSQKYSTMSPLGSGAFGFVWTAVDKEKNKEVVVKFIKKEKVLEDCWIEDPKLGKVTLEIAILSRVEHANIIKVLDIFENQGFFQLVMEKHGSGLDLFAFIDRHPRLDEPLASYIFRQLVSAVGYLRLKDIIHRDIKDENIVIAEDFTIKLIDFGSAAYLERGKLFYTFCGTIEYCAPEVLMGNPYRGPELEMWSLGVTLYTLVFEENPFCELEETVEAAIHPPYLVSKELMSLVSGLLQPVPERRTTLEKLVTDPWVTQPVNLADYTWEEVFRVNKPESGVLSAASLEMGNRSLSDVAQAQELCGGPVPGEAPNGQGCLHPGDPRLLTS
Chain of Serine/threonine-protein kinase SIK2 (Homo sapiens) (Q9H0K1 whole entry, looked up): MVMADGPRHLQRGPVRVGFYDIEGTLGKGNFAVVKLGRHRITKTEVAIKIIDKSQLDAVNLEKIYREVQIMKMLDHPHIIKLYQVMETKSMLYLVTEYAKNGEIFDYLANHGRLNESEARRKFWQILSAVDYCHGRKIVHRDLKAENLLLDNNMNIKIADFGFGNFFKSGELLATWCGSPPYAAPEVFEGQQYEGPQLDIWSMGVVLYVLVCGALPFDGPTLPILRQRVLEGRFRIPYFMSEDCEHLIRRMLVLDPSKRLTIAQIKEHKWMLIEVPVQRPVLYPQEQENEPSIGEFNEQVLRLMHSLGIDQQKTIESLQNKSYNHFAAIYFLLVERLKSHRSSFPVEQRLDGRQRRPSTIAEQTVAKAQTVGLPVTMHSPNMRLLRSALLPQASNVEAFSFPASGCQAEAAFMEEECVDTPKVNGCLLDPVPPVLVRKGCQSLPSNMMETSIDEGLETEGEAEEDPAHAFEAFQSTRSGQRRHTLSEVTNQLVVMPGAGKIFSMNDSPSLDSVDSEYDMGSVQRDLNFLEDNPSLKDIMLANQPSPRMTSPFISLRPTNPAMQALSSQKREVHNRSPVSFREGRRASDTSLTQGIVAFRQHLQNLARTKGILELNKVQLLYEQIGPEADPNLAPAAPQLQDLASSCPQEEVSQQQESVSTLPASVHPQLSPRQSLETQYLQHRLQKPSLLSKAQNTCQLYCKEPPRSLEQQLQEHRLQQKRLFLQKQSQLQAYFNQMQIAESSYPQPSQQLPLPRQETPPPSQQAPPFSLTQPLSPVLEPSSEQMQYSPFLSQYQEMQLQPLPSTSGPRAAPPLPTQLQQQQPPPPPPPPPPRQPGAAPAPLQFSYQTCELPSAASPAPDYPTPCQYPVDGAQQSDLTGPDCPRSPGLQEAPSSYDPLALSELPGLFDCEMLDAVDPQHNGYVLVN
Chain of Phosphorylase b kinase gamma catalytic chain, skeletal muscle/heart isoform (Homo sapiens) (Q16816 whole entry, looked up, canonical isoform): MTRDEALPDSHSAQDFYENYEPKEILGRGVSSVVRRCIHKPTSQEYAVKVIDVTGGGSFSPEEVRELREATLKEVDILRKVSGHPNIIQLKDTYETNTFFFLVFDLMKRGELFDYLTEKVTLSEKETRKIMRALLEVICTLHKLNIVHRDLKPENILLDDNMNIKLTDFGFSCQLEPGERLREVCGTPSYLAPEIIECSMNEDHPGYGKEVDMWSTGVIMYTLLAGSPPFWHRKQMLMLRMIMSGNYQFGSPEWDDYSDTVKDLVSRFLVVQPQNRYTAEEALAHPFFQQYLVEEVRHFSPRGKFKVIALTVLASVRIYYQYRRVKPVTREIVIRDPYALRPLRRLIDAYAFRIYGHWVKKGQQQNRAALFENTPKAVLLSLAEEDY

For the compound `CCn1c(-c2nonc2N)nc2c(C#CCN)ncc(OCCCN)c21`, the inhibition in [1] is 10.1%; in assay [2], 1.4%; in assay [3] it was 16.9%; in assay [4], 3.15%; in assay [5], 5.73%; in assay [6], -1.7%. The inhibition was 4.75% in assay [7]; 4.76% in assay [8]; 36% in assay [9]; 3.26% in assay [10]; 5.54% in [11]; 9.18% in [12]. The inhibition is 33% in assay [13]; -1.32% in assay [14]; 1.09% in assay [15]; -4.16% in [16]; -7.22% in assay [17]; -2.87% in assay [18]. For the same compound, the values for the inhibition in assay [19] and in assay [20] were -1.04% and -0.18%, respectively.

As to `NC(=O)c1sc(-n2cnc3cc(C(F)(F)F)ccc32)cc1OCc1ccccc1Br`, the inhibition in assay [1] was 2.11%; in assay [2], 1.33%; in assay [3], 0.96%; in assay [4] it was 0.3%; in [5], 5.87%; in assay [6] it was 2.5%. Also, the inhibition was 3.01% in [7]; 1.18% in assay [8]; 1.5% in assay [9]; -0.35% in [10]; 1.16% in assay [11]; 1.55% in assay [12]. In addition, the inhibition is 2.84% in assay [13]; 0.86% in assay [14]; 0.76% in [15]; 6.45% in assay [16]; 1.7% in [17]; -0.18% in assay [18]. For the same compound, the inhibition stood at 3.79% in [19] and 0.98% in assay [20].

Take `COc1cc2c(cc1Nc1nc(Nc3ccsc3C(N)=O)c3cc[nH]c3n1)N(C(=O)CN(C)C)CCC2`: the inhibition was 5.44% in assay [1]; 0.93% in assay [2]; 1.03% in assay [3]; 8.54% in assay [4]; 41.3% in assay [5]; -0.5% in [6]. Also, the inhibition in assay [7] is -0.53%; in assay [8] it was 31.3%; in assay [9] it was 79.8%; in [10] it was 0.47%; in assay [11] it was 3.29%; in [12], 6.22%. Moreover, the inhibition in assay [13] is 38.3%; in assay [14], 1.1%; in assay [15], 1.23%; in [16] it was -0.68%; in assay [17] it was -0.04%; in [18] it was -2.92%. The inhibition worked out at 5.93% in assay [19] and 9.46% in assay [20].

For `Cc1cc(-c2ccco2)cc(C)c1/C=C/c1cncc(-c2nn[nH]n2)c1`, the inhibition was -0.28% in assay [1]; 1.32% in assay [2]; 1.25% in assay [3]; 3.4% in [4]; 4.41% in assay [5]; 1.33% in assay [6]. Moreover, the inhibition stood at 1.22% in assay [7]; 0.14% in assay [8]; 1.06% in assay [9]; 0.57% in [10]; 1.49% in assay [11]; 0.12% in assay [12]. The inhibition in [13] was 1.83%; in assay [14], 0.41%; in assay [15] it was 0.28%; in [16], -0.49%; in [17] it was 6.77%; in assay [18] it was -2.65%. Moreover, the inhibition in assay [19] came to 0.13%; in assay [20], 0.36%.

For the compound `COc1cccc(-n2ncc3c(N/N=C/c4ccncc4)ncnc32)c1`, the inhibition in assay [1] amounted to 2.54%; in assay [2], 0.3%; in [3], 0.25%; in assay [4], 5.39%; in [5], 17.6%; in assay [6], 5.48%. Moreover, the inhibition in [7] was 7.43%; in assay [8] it was 1.36%; in [9] it was 3.36%; in assay [10], 0.77%; in assay [11], 1.69%; in assay [12], 0.83%. Besides, the inhibition in assay [13] was 4.38%; in [14], 1.56%; in [15], 3.04%; in [16] it was 4.22%; in [17], 27.9%; in assay [18] it was 15.4%. For the same compound, the inhibition is 54% in assay [19] and 3.12% in [20].

For the compound `NS(=O)(=O)c1ccc(N/C=C2\C(=O)Nc3ccc4ncsc4c32)cc1`, the inhibition was 34.6% in assay [1]; -0.28% in [2]; 0.4% in [3]; 15.2% in [4]; 47.6% in assay [5]; 7.45% in assay [6]. Moreover, the inhibition in assay [7] is 19.8%; in assay [8], 1.16%; in assay [9], 4.82%; in assay [10], 0.27%; in [11] it was 1.21%; in assay [12], 0.54%. Moreover, the inhibition in assay [13] is 4.12%; in assay [14], 2.27%; in [15] it was 7.16%; in assay [16] it was 2.12%; in assay [17], 21%; in assay [18] it was 9%. Also, the results for the inhibition in assay [19] and in assay [20] were 25.8% and 10.7%, respectively.

As for `NS(=O)(=O)c1ccc(-c2ccc3c(NC(=O)C4CC4)n[nH]c3c2)cc1`, the inhibition in assay [1] was 2.59%; in assay [2] it was 0.57%; in assay [3] it was -1.27%; in assay [4] it was -3.09%; in [5] it was 3.54%; in assay [6], 2.77%. For the same compound, the inhibition in assay [7] is 0%; in [8], 1.16%; in assay [9] it was 0.95%; in [10], -0.15%; in [11], 0.28%; in assay [12], -0.26%. In addition, the inhibition in assay [13] is -1.81%; in assay [14] it was 0.51%; in assay [15], 0.89%; in assay [16], 5.15%; in assay [17] it was 3.27%; in assay [18], 1.79%. The inhibition in [19] came to 8.87%; in assay [20] it was 5.3%.
